Screening data (PubChem)
Compounds with a hit are over-represented: about 2.5% of the library has one in this group of screens.
Cruzain inh Det = blocks cruzain activity in presence of Triton detergent; P25779; purified cruzain, Z-FR-AMC fluorescence, 0.01% Triton; Potency, µM, for inactives: max response, negative = inhibition, usual class: inhibitors; 200,000 tested, 0.43% active; AID 1478;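 further: plate controls were neutral wells for no effect and buffer without enzyme for full effect; nearly all actives have a fitted effect of over 40% in size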
Target sequence (P25779 123-467 limits assumed): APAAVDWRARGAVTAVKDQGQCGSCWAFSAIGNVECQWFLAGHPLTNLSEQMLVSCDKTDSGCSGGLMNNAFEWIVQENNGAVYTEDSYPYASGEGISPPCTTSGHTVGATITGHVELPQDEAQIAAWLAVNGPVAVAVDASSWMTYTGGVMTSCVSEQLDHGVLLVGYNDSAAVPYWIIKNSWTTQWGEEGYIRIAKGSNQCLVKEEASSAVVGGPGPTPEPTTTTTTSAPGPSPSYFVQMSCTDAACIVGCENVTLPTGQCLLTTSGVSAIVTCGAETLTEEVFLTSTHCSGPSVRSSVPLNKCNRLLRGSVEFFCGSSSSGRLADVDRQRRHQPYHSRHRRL
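Compounds were screened in titration against cruzain (1.5 nM) with 0.01% Triton X-100 to counter colloidal aggregation. Activity was the AMC fluorescence increase over 60 s after adding 2 uM Z-FR-AMC at pH 5.5.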
Cruzain inh noDet = blocks cruzain activity in detergent-free assay; P25779; purified cruzain, Z-FR-AMC fluorescence, no detergent; Potency, µM, for inactives: max response, negative = inhibition, hits mostly inhibitors; 200,000 tested, 2.3% active;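 further: plate controls were enzyme without inhibitor for no effect and buffer without enzyme for full effect; nearly all actives have a fitted effect of over 40% in size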
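Purified cruzain at 1.5 nM, pre-incubated 15 min with compound at room temperature in 100 mM sodium acetate pH 5.5, 5 mM DTT, 0.00005% Triton X-100. Reaction started with 2 uM Z-FR-AMC; AMC fluorescence increase over 60 s gives rate.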
Numbers without * were called inactive. The call rests on the fitted dose curve; in most records, active means well fitted curve in the direction sought with a large enough effect; inconclusive means small, poorly fitted or top-dose-only effect, or another doubt; inactive means no such curve, though single readings can be large; an effect the other way counts as inactive or inconclusive. Potency means the concentration at half of the fitted maximal effect.

`C/C(=N\NC(N)=S)c1ccc(Cl)s1` gave Cruzain inh Det 0.56µM* and Cruzain inh noDet 0.25µM*.
Screening Fc1ccc(NC(=S)N/N=C/c2ccc(F)c(F)c2)c(F)c1 returned Cruzain inh Det 4% and Cruzain inh noDet inconclusive.
For COC(=O)c1c(NC(=O)CSc2nc3ccccc3c(=O)n2Cc2ccco2)sc(C)c1C the results were Cruzain inh Det -2% and Cruzain inh noDet 25µM*.
`Cc1nc(NC(=O)COC(=O)CCS(=O)(=O)c2ccccc2Cl)c(Cl)cc1Cl` gave Cruzain inh Det 22µM* and Cruzain inh noDet -26%.
For C/C(=N\NC(=O)C(=O)Nc1cccc(Cl)c1)c1ccncc1 the results were Cruzain inh Det 1% and Cruzain inh noDet 1%.
Screening O=C(Nc1ccccc1N1CCN(C(=O)c2ccccc2)CC1)c1cc2ccccc2o1 returned Cruzain inh Det -8% and Cruzain inh noDet 0.16µM*.
`CCOC(=O)c1c(C)[nH]c(C(=O)CSc2nnc(Nc3ccccc3F)s2)c1C` gave Cruzain inh Det -4% and Cruzain inh noDet 13µM*.
For Cc1ccc(NC(=O)C2CCN(c3nc4ccccc4[nH]3)CC2)c(C)c1 the results were Cruzain inh Det 2% and Cruzain inh noDet -1%.
COc1ccc(N2C(=O)CS(=O)(=O)C23C(=O)N(Cc2ccccc2F)c2ccccc23)cc1Cl (stereo unspecified) was read as Cruzain inh Det -2% and Cruzain inh noDet 2µM*.
For COc1ccc(NC(=O)c2noc3c2CCCC3)cc1Cl the results were Cruzain inh Det -3% and Cruzain inh noDet -11%.
COc1ccc(CN2C(=O)Cc3c2nc(N)c2c(N)nc(N4CCCCC4)c(C#N)c32)cc1 was read as Cruzain inh Det -9% and Cruzain inh noDet 6.3µM*.
COc1ccc(-c2noc(CC(=O)Nc3ccc(C)c(F)c3)n2)cc1 was read as Cruzain inh Det -2% and Cruzain inh noDet -23%.
Screening COc1ccccc1-c1cc2nc(C)c(CCC(=O)NCc3cccc(Cl)c3)c(C)n2n1 returned Cruzain inh Det -9% and Cruzain inh noDet inconclusive.
Screening O=c1oc2c(CN3CCOCC3)c(O)ccc2c2c1CCC2 returned Cruzain inh Det inconclusive and Cruzain inh noDet -76%.
Screening O=C1C2C3c4ccccc4C(c4ccccc43)[C@@H]2C(=O)N1c1nc(-c2ccccc2)cs1 (stereo partly specified) returned Cruzain inh Det -4% and Cruzain inh noDet 13µM*.
Cc1onc(-c2ccccc2Cl)c1C(=O)Nc1ccc2c(c1)OCO2 was read as Cruzain inh Det -2% and Cruzain inh noDet -1%.
For CC(C)C[C@@H](CC(=O)N[C@@H](CCC(=O)O)CC(=O)O)NC(=O)[C@@H]1CCCC[C@H]1NC(=O)C[C@H](CCCN)NC(=O)C[C@H](CO)NC(=O)[C@@H]1CNCC[C@H]1N the results were Cruzain inh Det 4% and Cruzain inh noDet -4%.
Screening CCCCC/C=C\C/C=C\CCCCCCCC(=O)NCCc1ccc(O)c(O)c1 returned Cruzain inh Det -1% and Cruzain inh noDet -4%.
Screening COC(=O)c1cc2c(=O)n3ccccc3nc2n(C)c1=N returned Cruzain inh Det 11µM* and Cruzain inh noDet inconclusive.
For COc1cc(OC)cc(C(=O)N/N=C/c2ccc(OC)c(COc3ccc(F)cc3)c2)c1 the results were Cruzain inh Det -6% and Cruzain inh noDet -23%.
CCC(CC)c1nn2c(=O)cc(COc3ccc(NC(=O)c4ccc(C)cc4)cc3)nc2s1 was read as Cruzain inh Det 0% and Cruzain inh noDet -6%.
Screening Cc1sc2nc(SCC(=O)NCc3ccco3)n(-c3ccccc3)c(=O)c2c1C returned Cruzain inh Det 3% and Cruzain inh noDet -10%.
Screening COc1ccccc1Nc1nc(-c2ccccc2)c(CC(=O)O)s1 returned Cruzain inh Det -13% and Cruzain inh noDet 25µM*.
Screening Cc1noc(/C=C/c2cccs2)c1S(=O)(=O)N1CCC(C(=O)Nc2ccc(F)c(Cl)c2)CC1 returned Cruzain inh Det -2% and Cruzain inh noDet inconclusive.
Screening COc1ccc(S(=O)(=O)c2c(Nc3ccc(F)cc3)sc(C(=O)c3ccc4c(c3)OCO4)c2N)cc1 returned Cruzain inh Det -2% and Cruzain inh noDet inconclusive.
Screening CCCN(CCC)c1nn2c(=O)c(C(=O)NCc3cccc(OC)c3)cnc2s1 returned Cruzain inh Det -10% and Cruzain inh noDet 14%.
`O=C(Nc1ccc(F)c(F)c1)c1cc(S(=O)(=O)N2CCN(c3ccccn3)CC2)ccc1F` gave Cruzain inh Det -4% and Cruzain inh noDet 3%.
`Cc1cc(C)c2c(c1)-c1c(ssc1=S)C(C)(C)N2C(=O)CN1C(=O)c2ccccc2C1=O` gave Cruzain inh Det -7% and Cruzain inh noDet inconclusive.
Screening COc1ccc(OC)c(-c2csc(NC(=O)C3c4ccccc4Oc4ccccc43)n2)c1 returned Cruzain inh Det 1% and Cruzain inh noDet 20µM*.
`O=C(Nc1ccccc1N1CCN(c2ccc(F)cc2)CC1)c1ccccc1` gave Cruzain inh Det 1% and Cruzain inh noDet inconclusive.
Screening CCN(C(=O)Cn1c(C(=O)OC)cc2sc(Cl)cc21)c1cccc(C)c1 returned Cruzain inh Det -1% and Cruzain inh noDet 5%.
`COc1ccc(CCNc2oc(/C=C/c3ccc(OC)c(OC)c3)nc2C#N)cc1` gave Cruzain inh Det -25% and Cruzain inh noDet 16µM*.
`CCC(c1nnnn1Cc1ccco1)N(Cc1ccccc1OC)Cc1cc2cc(C)ccc2[nH]c1=O` (stereo unspecified) gave Cruzain inh Det -9% and Cruzain inh noDet -13%.
`O=C(Nc1cc2c(cc1C(=O)c1cccc(Br)c1)OCCO2)c1ccccc1F` gave Cruzain inh Det 1% and Cruzain inh noDet -5%.
Screening Cc1ccccc1CSc1nnc(NC(=O)C2COc3ccccc3O2)s1 (stereo unspecified) returned Cruzain inh Det -4% and Cruzain inh noDet inconclusive.
`COC(=O)c1cc(=O)n(CCc2ccc(OC)cc2)c(=Nc2ccc(F)c(Cl)c2)s1` gave Cruzain inh Det 0% and Cruzain inh noDet -20%.
For Cc1noc2ncc(C(=O)c3cc(F)ccc3O)cc12 the results were Cruzain inh Det 1% and Cruzain inh noDet -5%.
COc1ccc(S(=O)(=O)N2CCN(c3ccc(Cl)c(Cl)c3)CC2)c2ccccc12 was read as Cruzain inh Det -1% and Cruzain inh noDet 7.9µM*.
O=C(Nc1ccc(Cl)cc1)Nc1nnc(SCc2ccc(Cl)cc2)s1 was read as Cruzain inh Det 1% and Cruzain inh noDet 7.9µM*.
CCOC(=O)N1CCN(C(=O)c2ccc3c(c2)N(Cc2ccccc2F)C(=O)c2ccccc2S3=O)CC1 (stereo unspecified) was read as Cruzain inh Det 7% and Cruzain inh noDet inconclusive.
Screening Cc1cc(C)c2nc(NNC(=O)c3cc(-c4cccs4)nc4ccccc34)sc2c1 returned Cruzain inh Det 2% and Cruzain inh noDet inconclusive.
Screening O=C(COC(=O)CCCNC(=O)c1ccc(Cl)cc1)Nc1cc(Cl)c(Cl)cc1Cl returned Cruzain inh Det -12% and Cruzain inh noDet -4%.
Screening CNC(=S)N/N=C/c1cn(Cc2ccc(F)cc2)c2ccccc12 returned Cruzain inh Det -13% and Cruzain inh noDet inconclusive.
COc1ccccc1NC(=O)c1sc2ncn(Cc3ccc(C)cc3)c(=O)c2c1C was read as Cruzain inh Det 7% and Cruzain inh noDet -9%.
Screening COc1ccc(/C=C(\C#N)C(=O)Nc2cc(S(=O)(=O)N3CCOCC3)ccc2N2CCCC2)cc1 returned Cruzain inh Det -17% and Cruzain inh noDet inconclusive.
For CCOc1ccc(-c2cc3nc(C4CCN(C(=O)OC(C)(C)C)CC4)c(C(=O)Nc4ccc(C)cc4Cl)cn3n2)cc1 the results were Cruzain inh Det -9% and Cruzain inh noDet inconclusive.
